From PubChem BioAssay
A selection: hits, their analogues and other compounds. The true share with any hit is near 1%.
TRPML1 agonist – qHTS for Agonists of the Human Mucolipin Transient Receptor Potential 1 (TRPML1); actives 0.12% (n = 410,000); TRPML1-expressing cells, Ca2+ dye fluorescence, FDSS; activation, % (test concentration not listed); Mucolipin-1 (Homo sapiens), Q9GZU1; AID 624414, 2012; in the data active = activation above about 50%; inconclusive = mostly about 30% to 49%; also: 0% is about no effect
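Cells: TRPML1-DL, 1X Tet inducer, ~16 h at 37 degrees C/5% CO2. Dye: ABD Ca8 no-wash + quencher, 45-90 min RT. Read: 10 s baseline, compound add, 110 s agonist phase; 54-4 EC80 (4uM final), 110 s antagonist phase.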
TSG101-PTAP inh – qHTS Assay for Iinhibitors of HIV-1 Budding by Blocking the Interaction of PTAP/TSG101. Tumor susceptibility gene 101 protein (Homo sapiens), Q99816. Potency, µM (highest dose often 115 µM), for the others: top-dose activity change, negative = inhibition, hits mostly inhibitors. AID 493005, 2010. 340,000 tested, under 10 active. Fluorescence polarization, FITC-PTAP peptide / Tsg101 binding; active = well fitted inhibition curve with a large enough effect in the main read-out, with a control signal flat, not every such curve was filed as active; inconclusive = small, poorly fitted or top-dose-only effect, or effect the other way, or a change in a side signal; inactive = no such curve, though single readings can be large or run the other way; also: potency is read from the fitted curve at half-maximal effect; % of control where 0% means no effect
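Fluorescence anisotropy tracks displacement of a FITC-tagged PTAP peptide (50 nM) from the Tsg101 binding domain (10 uM), following a 20 min room-temperature incubation at pH 7.5.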
TRPML1 blocker – qHTS for Inhibitors of the Human Mucolipin Transient Receptor Potential 1 (TRPML1) | Mucolipin-1 (Homo sapiens), Q9GZU1 | TRPML1-inducible cells, Ca2+ dye fluorescence, FDSS; hits give low values; inhibition of EC80 agonist-evoked calcium signal | actives 0.02% (n = 390,000) | activity change, negative = inhibition, % (no concentration beside the values) | AID 624415, 2012; in the data active = activity change below about -50%; inconclusive = between about -30% and that limit;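 also: stimulus is agonist 54-4 at its EC80 concentration; % is scaled to controls: 0 for no effect and ±100 for the full control effect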
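Tet-induced TRPML1-DL cells loaded with Ca8 no-wash calcium dye were read kinetically on FDSS. Compound addition was followed by EC80 agonist 54-4 (4 uM final); inhibition was read over 110 s.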
KCNH2 3.1 inh – qHTS for Inhibitors of KCHN2 3.1: Mutant qHTS | Potassium voltage-gated channel subfamily H member 2, brain isoform KCNH2 3.1 (human) | U2OS KCNH2 3.1, thallium flux FluxOr; hits give low values | activity change, % (tested at about 1.8 µM) | actives 0.95% (n = 340,000) | AID 720553, 2013;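 active = maximum activity change below -70%; inconclusive = maximum activity change from -70% to -50%; inactive = maximum activity change above -50%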;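 also: thallium influx rate constant from kinetic fluorescence after stimulation buffer; % is scaled to controls: 0 for no effect and ±100 for the full control effect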
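Virally transduced U2OS (3.1 isoform, 4 h infection in dark at RT) → overnight 37 C → FluxOr + Red40 in HBSS/HEPES, 45 min → stimulation buffer, 2 min kinetic read → rate constant vs DMSO controls.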
hERG WT inh – qHTS for Inhibitors of KCHN2 3.1: Wildtype qHTS. actives 0.37% (n = 340,000). U2OS, BacMam KCNH2, thallium flux FluxOr; hits give low values. activity change, % at 1.84 µM;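 active = maximum activity change below -70%; inconclusive = maximum activity change between -70% and -50%; inactive = maximum activity change above -50%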; also: % is scaled to controls: 0 for no effect and ±100 for the full control effect
Target sequence (Q12809 whole entry, looked up): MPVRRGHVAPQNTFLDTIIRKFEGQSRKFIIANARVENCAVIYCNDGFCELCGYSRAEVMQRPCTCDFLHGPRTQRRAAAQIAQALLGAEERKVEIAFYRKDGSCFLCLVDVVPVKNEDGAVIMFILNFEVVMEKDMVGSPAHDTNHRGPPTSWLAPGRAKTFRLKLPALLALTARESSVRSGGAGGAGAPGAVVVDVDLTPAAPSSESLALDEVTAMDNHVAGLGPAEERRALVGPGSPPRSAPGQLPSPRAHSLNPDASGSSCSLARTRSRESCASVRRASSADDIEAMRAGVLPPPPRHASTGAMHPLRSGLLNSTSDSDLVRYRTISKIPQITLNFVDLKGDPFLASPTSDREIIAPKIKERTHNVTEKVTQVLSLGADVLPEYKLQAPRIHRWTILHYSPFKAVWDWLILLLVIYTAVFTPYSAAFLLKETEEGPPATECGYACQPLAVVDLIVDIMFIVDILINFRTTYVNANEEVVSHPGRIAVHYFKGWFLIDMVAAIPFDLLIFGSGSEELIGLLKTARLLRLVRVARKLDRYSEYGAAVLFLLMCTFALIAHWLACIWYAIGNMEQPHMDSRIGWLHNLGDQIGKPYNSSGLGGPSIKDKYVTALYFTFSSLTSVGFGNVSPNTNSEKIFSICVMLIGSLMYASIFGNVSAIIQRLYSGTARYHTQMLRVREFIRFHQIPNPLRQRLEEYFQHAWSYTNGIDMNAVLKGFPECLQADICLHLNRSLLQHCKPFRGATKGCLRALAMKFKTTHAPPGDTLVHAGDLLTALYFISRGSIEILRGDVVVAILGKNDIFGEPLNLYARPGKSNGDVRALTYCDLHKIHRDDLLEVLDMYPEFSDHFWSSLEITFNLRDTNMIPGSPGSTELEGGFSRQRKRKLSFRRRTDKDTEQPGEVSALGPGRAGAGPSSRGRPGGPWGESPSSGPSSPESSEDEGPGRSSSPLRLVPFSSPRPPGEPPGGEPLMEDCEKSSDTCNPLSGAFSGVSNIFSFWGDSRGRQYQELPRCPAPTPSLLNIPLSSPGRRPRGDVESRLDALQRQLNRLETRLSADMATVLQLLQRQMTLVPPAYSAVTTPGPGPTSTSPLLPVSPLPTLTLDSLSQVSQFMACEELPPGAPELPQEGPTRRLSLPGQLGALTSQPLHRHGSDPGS
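U2OS cells were transduced with wild-type KCNH2 virus (2.03 x 10^8 / mL) for 4 h at room temperature, then cultured overnight at 37 C. Thallium flux was read with FluxOr dye. Rate constants were normalized to DMSO controls.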
Glioma ERSR ind – qHTS for Inducers of the Endoplasmic Reticulum Stress Response (ERSR) in Human Glioma: qHTS | U87-MG GRP78 promoter luciferase reporter, 16 h | Potency, µM, without a hit: at the top dose activation, usual class: activators | actives 0.02% (n = 420,000) | AID 602332, 2012; active = well fitted activation curve with a large enough effect; inconclusive = small, poorly fitted or top-dose-only effect; inactive = no such curve, though single readings can be large or run the other way; also: potency is read from the fitted curve at half-maximal effect; series mostly up to about 76 µM; % of control where 0% means no effect; nearly all actives have a fitted effect of over 35% in size
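ERSR induction read as luciferase luminescence (Bright-Glo, 10 min at room temperature) in stably transfected human U87-MG glioma cells exposed to compounds for 16 h, using GRP78 as sensor.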
* marks the source's active call; other numbers are inactive results; ? = inconclusive; · = no result shown.

SMILES	TRPML1 agonist	TSG101-PTAP inh	TRPML1 blocker	KCNH2 3.1 inh	hERG WT inh	Glioma ERSR ind
CC(=O)Nc1cc(C(=O)N2CCN(C(=O)c3ccco3)CC2)cc2ncn(CCc3ccccn3)c12	·	·	·	·	·	-4.3%
CCc1cc(C(=O)NCC2Cc3cc(C)cc(-c4cc(C(C)=O)ccc4F)c3O2)n(C)n1 (stereo not drawn)	·	·	·	·	·	-3.4%
CN1C[C@@H]2C(c3ccc(Cl)nc3)C3(c4ccc(C#N)cc4)CC2(C3)[C@H]1c1ccccc1 (stereo partly drawn)	-0.1	-1.1%	-5.7	-76.6*	8.1	-3.8%
COc1cc(CN2CCN(C(c3ccccc3)c3ccccc3)CC2)cc(OC)c1OC	-1.6	-1.4%	30.3	?	13.6	-2.4%
CSc1ccc(CN2CCC(Cc3ccccc3)CC2)cc1	·	-1.1%	·	?	-1.9	-2.4%
OC(CNCC1(N2CCCCC2)CCCCC1)COc1ccc(Cl)cc1Cl (stereo not drawn)	2.7	-3.0%	-6.2	-86.5*	?	-1.0%
C#CCCOC(=O)N1C2=NC(C(=O)OC)=C(C(=O)OC)[C@@H]3N(Cc4ccccc4)c4ccccc4[C@]23C[C@H]1C(=O)OC	0.5	-0.2%	32.2	-135.7*	-3.2	-0.8%
O=S(=O)(c1ccccc1)N1CCNc2ccccc21	-1.2	-9.4%	2.3	-121.5*	-0.3	-0.8%
CCOC(=O)Cc1csc(NC(=O)CCN2C(=O)c3ccccc3C2=O)n1	-0.8	-4.5%	8.1	-213.0*	-6.3	-3.0%
Cc1ccccc1NC1=CC(=O)CC(C)(C)C1	-0.2	-4.0%	9.1	-5.5	-7.7	-3.9%
CCn1nnnc1-c1ccc(OC)c(S(=O)(=O)Nc2ccc(S(N)(=O)=O)cc2)c1	1.5	-1.9%	-5.0	5.7	-7.5	-3.7%
c1ccc(OCCN2CCNCC2)cc1	-0.6	-4.2%	-6.3	-11.9	-3.8	-0.5%
C[C@H]1C[C@@H]2[C@H]([C@@H](O)C[C@@]3(C)[C@H]2CC[C@]3(O)C(=O)COC(=O)CCC(=O)O)[C@@]2(C)C=CC(=O)C=C12	·	·	·	·	·	-0.9%
CCn1c2c(c(=N)c3c1CCC3)CCC2	0.3	-0.6%	-7.4	-88.4*	0.5	0.5%
O=C(NCCc1nc2ccccc2[nH]1)/C(=C/c1ccco1)NC(=O)c1ccccc1Br	1.5	-7.3%	3.2	-22.9	-6.2	-2.6%
CC(C)c1ccc(NC(=O)CSc2n[nH]c(=O)n2Cc2ccco2)cc1	1.1	-1.2%	-15.8	-88.2*	-1.5	-0.7%
O=C(NCc1ccc(F)cc1)C1CCCN1S(=O)(=O)c1cccc2nsnc12 (stereo not drawn)	-0.7	-4.4%	1.3	5.8	-250.6*	-0.2%
C[N+]1=C(/C=C/Nc2ccccc2Cl)C(C)(C)c2ccccc21	4.0	0.7%	6.9	-23.1	-80.4*	-0.4%
CCN(CC)S(=O)(=O)c1ccc(-c2cn3ccccc3n2)cc1	-0.8	·	-13.0	-3.7	-100.4*	1.0%
COc1ccccc1C(=O)N/C(=C/c1ccc(Br)cc1)C(=O)NCCCn1ccnc1	-0.5	-0.7%	-4.6	-99.5*	-124.9*	-3.1%
COC(=O)c1cc(CNC(=O)c2cccc(F)c2)cc(NC(=O)c2ccccc2OC)c1	·	·	·	·	·	-1.0%
O=C(CCN1C(=O)c2ccccc2S1(=O)=O)Nc1ccc(Cl)cc1	1.5	0.3%	-6.2	-84.1*	4.6	1.2%
COCCCN(C(=S)Nc1cc(C)cc(C)c1)C(C)c1ccncc1 (stereo not drawn)	1.9	2.4%	-18.7	-72.1*	-1.6	-2.4%
